smiles,measurement,setting,value
COc1cc(N2CCN(C)CC2)ccc1Nc1ncc2c(n1)N(C)c1ccccc1C(=O)N2 [XMD8-87],Kinases covered,PTK6,PTK6
CCCc1cc(N2CCCN(C)CC2)nc2sc3c(N)ncnc3c12 [BI00604564],Kinases covered,RIOK2,RIOK2
Cc1cc(NC(=O)c2cccc(NC(=O)/C=C/CN(C)C)c2)ccc1Nc1nccc(-c2cccnc2)n1 [JNK-IN-7],Kinases covered,RIOK2,RIOK2
CC1=C(C(=O)Nc2ccc3[nH]ncc3c2)C(c2ccc(Cl)c(Cl)c2)CC(=O)N1 (stereo not shown) [GSK299115A],Kinases covered,ROCK1,ROCK1
CCn1c(-c2nonc2N)nc2cncc(CNC3CCNCC3)c21 [SB-747651A],Kinases covered,ROCK2,ROCK2
CCn1c(-c2nonc2N)nc2cncc(C(=O)N3CC[C@H](N)C3)c21.Cl [SB-772077-B],Kinases covered,ROCK2,ROCK2
COc1cc(Nc2cnc(C#N)c(O[C@H](C)CN(C)C)n2)ncc1-c1cnn(C)c1 [CCT244747],Kinases covered,RPS6KA1,RPS6KA1
